We go through 59 molecules from PubChem BioAssay AID1415 (NMMLSC, 2008).

Out of some 220,000 compounds screened, about 710 (0.32%) were called active. Only a selection was taken, and actives are over-represented in it overall. Values without a mark were called inactive. Rule as the data show it: active = binding response below about 49% or above about 150%; inactive = in between.

In the test the target is Guanine nucleotide-binding protein G(o) subunit alpha (Homo sapiens) (UniProt P09471). The test can be described thus: RGS4-Galphao interaction inhibitors and enhancers – biochemical, multiplexed bead flow cytometry, primary screen (AID 1415).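 Also: fluorescent Galphao activated with aluminum fluoride binding bead-coupled RGS4.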 As to conditions: at 10 µM, actives lie on both sides. For orientation: Flow cytometry measures light scatter and fluorescence of single cells or particles in a stream.
Sequence of Guanine nucleotide-binding protein G(o) subunit alpha (Homo sapiens) (P09471 whole entry, looked up): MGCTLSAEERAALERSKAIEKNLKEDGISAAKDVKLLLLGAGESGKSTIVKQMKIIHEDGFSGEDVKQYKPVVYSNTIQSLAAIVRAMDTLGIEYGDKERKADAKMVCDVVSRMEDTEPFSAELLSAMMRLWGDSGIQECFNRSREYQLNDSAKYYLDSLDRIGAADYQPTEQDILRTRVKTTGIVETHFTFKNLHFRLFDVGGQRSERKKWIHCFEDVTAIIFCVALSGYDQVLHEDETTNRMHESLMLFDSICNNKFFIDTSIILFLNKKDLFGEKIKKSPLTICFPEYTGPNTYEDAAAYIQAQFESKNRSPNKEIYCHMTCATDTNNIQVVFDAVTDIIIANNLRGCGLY
Consider `CCOC(=O)C1Sc2[nH]c(=O)sc2C(c2ccc(Cl)cc2)C1C(=O)OCC` (centres undefined), for which the binding response (% of control) was -41.2% (active).

Turning to `CCn1c(=N)n(CC(=O)c2cccc(OC)c2)c2ccccc21`, the binding response (% of control) was 98.3%.

Regarding `CN(C)c1ccc(/C=N/NC(=O)c2ccc(Cn3cc(Br)cn3)o2)cc1`, the binding response (% of control) was 98.7%.

Take `COc1cccc2cc(/C(C)=N/NC(=O)c3ccco3)oc12`: the binding response (% of control) was 98%.

On to `C/C=C\C=C\C(=O)N1CC2(CC(c3cccc(NC(=O)/C(C)=C\C)c3)=NO2)C[C@H]1C(N)=O` (some centres undefined), for which the binding response (% of control) is 103%.

`CC(CC(=O)C1C(C)C=CCC1(C)C)NNC(N)=O` (centres undefined): the binding response (% of control) is 101%.

As to `C=CCn1c(=NC(=O)c2ccc(S(=O)(=O)N3CCCC3)cc2)sc2cc(NC(C)=O)ccc21`, the binding response (% of control) was 94.5%.

Take `COc1ccccc1CCNC(=O)c1cnccn1`: the binding response (% of control) was 97.6%.

On to `COCCCNC(=O)CN1CCN(Cc2ccccc2Cl)C1=O`, for which the binding response (% of control) was 103%.

Turning to `Cc1ccc(C(=O)Nc2nc(N)n(-c3ccccc3)n2)cc1`, the binding response (% of control) is 103%.

For `O=C(CCc1ccccc1)NNC(=O)c1ccc(Br)cc1`, the binding response (% of control) was 109%.

`Cc1cc(C)n(-c2ccc3nncn3n2)n1`: the binding response (% of control) was 97.6%.

With `CCOC(=O)C1=C(C)NC(=O)N(C(C)=O)C1c1ccc(Cl)cc1` (centres undefined), the binding response (% of control) is 115%.

`Cc1[nH]c2ccccc2c1/C=N/NC(=O)CNC(=O)c1ccc2c(c1)OCO2`: the binding response (% of control) was 111%.

On to `COC(=O)CCCC1=CC2=CC(=O)C(C)(OC(=O)c3cccs3)C(=O)C2=CN1c1cccc(C#N)c1` (centres undefined), for which the binding response (% of control) was 96%.

For `COCCCn1c(-c2cccs2)nc2nc3ccccc3nc21`, the binding response (% of control) was 103%.

On to `CC(NC(=O)C(=O)Nc1nccs1)c1ccccc1` (centres undefined), for which the binding response (% of control) was 94.3%.

Regarding `Cc1onc(-c2ccccc2)c1C(=O)N=C(N)c1ccc(Cl)cc1`, the binding response (% of control) is 104%.

As to `Cc1cc(C)cc(N(C(C)C(=O)Nc2c(C)n(C)n(-c3ccccc3)c2=O)S(C)(=O)=O)c1` (centres undefined), the binding response (% of control) is 102%.

Regarding `CCC(C)NC(=O)Cn1nc(C(F)(F)F)c2c1CCC2` (centres undefined), the binding response (% of control) is 101%.

As to `COc1ccc(C(=O)COC(=O)c2ccc3ccccc3n2)cc1`, the binding response (% of control) is 36.8% (active).

`O=C(CSC1=NCCS1)Nc1nc(-c2ccccc2)cs1`: the binding response (% of control) is 83.7%.

For `CCCCC1=CC2=CC(=O)C(C)(OC(=O)CC)C(=O)C2=CN1CCCOC(C)C` (centres undefined), the binding response (% of control) is 96%.

With `O=C(NCc1ccc2c(c1)OCO2)C12CC3CC(CC(C3)C1)C2`, the binding response (% of control) was 98.9%.

For `O=C(c1ccc(=O)oc1)N1CCC(C(O)(c2ccccc2)c2ccccc2)CC1`, the binding response (% of control) was 100%.

With `CC1CCN(C(=S)NC2CC3CCC2C3)CC1` (centres undefined), the binding response (% of control) is 107%.

Take `Cc1cc(C)n(CC(O)CN(c2ccccc2)S(=O)(=O)c2ccc3ccccc3c2)n1` (centres undefined): the binding response (% of control) is 13.8% (active).

As to `CCNC(=O)CC1C(=O)N(c2ccc(F)cc2)C(=O)N1CCc1sccc1C` (centres undefined), the binding response (% of control) was 99.7%.

For `COc1ccc(C)cc1NC(=O)CSc1ccc(Cl)cc1`, the binding response (% of control) is 105%.

As for `COc1ccccc1C(=O)n1nc(-c2ccccc2)nc1N`, the binding response (% of control) is 98.8%.

For the molecule `Nc1ccc(C(=O)OCC(=O)NC2CCCc3ccccc32)cc1[N+](=O)[O-]` (centres undefined), the binding response (% of control) is 98.3%.

Regarding `CCN(CC)CCN1C(=O)C(=O)/C(=C(/O)c2ccc(OC)c(OC)c2)C1c1ccccn1` (centres undefined), the binding response (% of control) was 99.2%.

On to `Cn1c(SCC(=O)N2CCCc3ccccc32)nc2ccccc2c1=O`, for which the binding response (% of control) was 89.2%.

`Cc1ccc(S(=O)(=O)NCC(=O)OCC(=O)N2CCc3ccccc32)cc1`: the binding response (% of control) is 204% [activator] (active).

`CC(=O)NC1C(OCc2ccccc2)OC(COC(C)=O)C(OC(C)=O)C1OC(C)=O` (centres undefined): the binding response (% of control) was 101%.

In the case of `O=C(OCC1O[C@@H](OC(=O)c2cc(O)c(O)c(O)c2)[C@@H](OC(=O)c2cc(O)c(O)c(O)c2)[C@@H](OC(=O)c2cc(O)c(O)c(O)c2)[C@@H]1OC(=O)c1cc(O)c(O)c(O)c1)c1cc(O)c(O)c(O)c1` (some centres undefined), the binding response (% of control) is 1.38% (active).

On to `CCOCCCNC(=O)C(NC(=O)c1ccc(=O)[nH]c1)c1ccc(Cl)cc1` (centres undefined), for which the binding response (% of control) is 98.1%.

Consider `CC(=O)Nc1nc(N(C)C)nc(N(C)C)n1`, for which the binding response (% of control) was 14.5% (active).

Turning to `FC(F)Oc1ccccc1C1CC(c2ccc(Br)s2)Nc2ncnn21` (centres undefined), the binding response (% of control) is 187% [activator] (active).

`CCOC(=O)C1C(c2ccc(Cl)cc2)NC(=S)NC1(O)C(F)(F)F` (centres undefined): the binding response (% of control) is 102%.

In the case of `Fc1ccccc1/C=N/n1c(-c2cccnc2)n[nH]c1=S`, the binding response (% of control) is 102%.

Take `O=C(NC1CCCCC1)c1ccc(CNc2c(N3CCOCC3)c(=O)c2=O)cc1`: the binding response (% of control) was 102%.

Take `CCOC(=O)c1c(Cc2ccc(Cl)cc2)c[nH]c1C`: the binding response (% of control) was 102%.

Regarding `COc1ccc(NC(=O)Cn2c(=O)n(Cc3ccco3)c(=O)c3ccccc32)cc1`, the binding response (% of control) is 101%.

For the molecule `CCCCOC(=O)Cn1c(=O)n(CC(=O)OCCCC)c2cc(C)ccc21`, the binding response (% of control) was 103%.

As to `COc1ccccc1NC(=O)CCCc1c[nH]c2ccccc12`, the binding response (% of control) is 440% [activator] (active).

`Cn1ccc(NC(=O)Nc2ccc(Cl)cc2)n1`: the binding response (% of control) is 101%.

For `CN1CCN(S(=O)(=O)c2ccc(N3CCN(S(=O)(=O)c4cccs4)CC3)nc2)CC1`, the binding response (% of control) was 101%.

As for `COc1ccc(/C=C/C(=O)Nc2ccc(C34CC5CC(CC(O)(C5)C3)C4)cc2)cc1OC`, the binding response (% of control) was 102%.

Turning to `COC(=O)CCCC1=CC2=C(c3ccccc3)C(=O)C(C)(OC(=O)C3CCCC3)C(=O)C2=CN1c1ccc(OC)cc1` (centres undefined), the binding response (% of control) is 97%.

For the molecule `Cc1cc(NC(=O)COc2ccc(Cl)cc2Cl)n(CCC#N)n1`, the binding response (% of control) is 94.6%.

For `COc1cc(NS(=O)(=O)c2ccc(NC(=O)c3ccc(S(=O)(=O)N4CCCCC4)cc3)cc2)ncn1`, the binding response (% of control) was 107%.

Regarding `CCC(C)NC(=O)CN(C1CCCCC1)S(C)(=O)=O` (centres undefined), the binding response (% of control) is 99.8%.

For the molecule `NC(=O)[C@H]1CC2(CC(c3cccc(NC(=O)[C@H]4CCC(=O)N4)c3)=NO2)CN1C(=O)c1ccccc1C(=O)c1ccccc1` (some centres undefined), the binding response (% of control) was 101%.

On to `CCOc1ccccc1NC(=O)c1cc(S(=O)(=O)N2CCC3(CC2)OCCO3)ccc1F`, for which the binding response (% of control) is -0.18% (active).

As to `CN(c1ccccc1)c1ccc(/C=c2\s/c(=C(/C#N)C(=O)C(C)(C)C)n(Cc3ccco3)c2=O)cc1`, the binding response (% of control) is 566% [activator] (active).

For the molecule `C=C(C)C(=O)Nc1cccc(C2=NOC3(C2)C[C@H](C(N)=O)N(C(=O)C(c2ccccc2)c2ccccc2)C3)c1` (some centres undefined), the binding response (% of control) is 100%.

Consider `CCC(=O)Nc1cccc(C2=NOC3(C2)C[C@@H](C(N)=O)N(C(=O)c2cc([N+](=O)[O-])cc([N+](=O)[O-])c2C)C3)c1` (some centres undefined), for which the binding response (% of control) is 96%.

`Cc1ccc(NC(=S)N2CCN(c3ncccn3)CC2)cc1C`: the binding response (% of control) is 104%.
